In PubChem BioAssay AID434970 (Sanford-Burnham Center for Chemical Genomics, 2010) one finds activation factor and activity change, negative = activation data, which are given here for 42 molecules.

Out of some 11,000 compounds screened, about 310 (2.8%) were called active. Cut-off read from the data, not from the text of the source: active = activity change below about -85%; inactive = the rest. Only a selection was taken, and actives are over-represented in it overall.

This experiment has as its system intestinal alkaline phosphatase [Mus musculus]. Description: mouse intestinal phosphatase enzyme activation – biochemical, luminescence, single concentration, confirmation (AID 434970). The settings on record: purified mouse IAP, CDP-Star luminescence, 30 min, at 10 µM; activation factor: measured here: IAP activation factor, stronger effect = higher value; activity change, negative = activation: stronger effect = lower value.
Take `CCOC(=O)c1sc(NC(=O)Nc2cccc(Cl)c2)cc1C`: the activation factor was determined as 1.83 and the activity change, negative = activation is -82.6% (inactive).
For `Cc1cccc(NC(=O)CC2NC3CCCCC3NC2=O)c1` (centres undefined), the activation factor was determined as 0.974 and the activity change, negative = activation was 2.55% (inactive).
Turning to `Cn1c(=O)c2c(nc(NC3CCCCC3)n2CC(O)COc2ccccc2)n(C)c1=O` (centres undefined), the activation factor was 1.01 and the activity change, negative = activation was -0.8% (inactive).
Take `Cc1ccc(-c2csc(N)n2)s1`: the activation factor came out at 0.219 and the activity change, negative = activation is 78% (inactive).
`Cc1ccc(N=C2NC(=O)CS2)cc1`: the activation factor stood at 0.925 and the activity change, negative = activation was 7.5% (inactive).
The matching figures for `Cc1ccc(S(=O)(=O)N(CC(=O)Nc2cccc(N(C)S(C)(=O)=O)c2)c2ccc(Cl)c(Cl)c2)cc1`: 1.73 and -73.1% (inactive).
Regarding `Fc1ccc2[nH]c3c(NCCN4CCOCC4)ncnc3c2c1`, the activation factor was found to be 1.07 and the activity change, negative = activation was -7.05% (inactive).
The matching figures for `CC(C)C(=O)Nc1nnc(SCC(=O)NCc2cccs2)s1`: 0.976 and 2.4% (inactive).
Take `CCOC(=O)CSc1nc(-c2ccc(OC)cc2)ns1`: the activation factor worked out at 1 and the activity change, negative = activation was 0.05% (inactive).
On to `CC(=O)N1c2ccccc2C(C)(c2ccccc2)CC1(C)C` (centres undefined), for which the activation factor is 0.98 and the activity change, negative = activation is 2% (inactive).
For `CCOC(=O)c1sc(N=NC2=C(O)CC(C)(C)CC2=O)c(C(=O)OCC)c1C`, the activation factor is 3.1 and the activity change, negative = activation is -210% (active).
For `COc1ccc(Cl)cc1NC(=S)NCCSc1ccc(C)cc1`, the activation factor is 1.43 and the activity change, negative = activation is -42.5% (inactive).
On the same counts, the results for `CCOc1ccc(NC(=O)Nc2ccc3c(c2)N(C)C(=O)CS3)cc1` are 1.29 and -29.2% (inactive).
With `COc1ccc(OC)c(S(=O)(=O)n2ccnc2C)c1`, the activation factor is 0.998 and the activity change, negative = activation was 0.15% (inactive).
For the molecule `OC[C@@H]1[C@@H](c2ccccc2)C(c2ccccc2)=NN1c1ccccc1`, the activation factor worked out at 2.15 and the activity change, negative = activation is -115% (active).
`N#Cc1ccc(N2CCN(c3ccc(F)cc3)CC2)cc1`: the activation factor came out at 0.995 and the activity change, negative = activation was 0.5% (inactive).
With `Cc1ccc(C2CC(=O)Oc3cc(C)cc(C)c32)cc1` (centres undefined), the activation factor is 1.06 and the activity change, negative = activation was -5.5% (inactive).
With `COc1ccccc1CC(=O)N(CCC#N)CCC#N`, the activation factor came out at 0.913 and the activity change, negative = activation is 8.65% (inactive).
For the molecule `COc1ccc(S(=O)(=O)N(C)C[C@H]2Oc3ccc(NC(=O)NC4CCCCC4)cc3C(=O)N([C@H](C)CO)C[C@@H]2C)cc1`, the activation factor was 2.74 and the activity change, negative = activation was -174% (active).
Turning to `COc1ccc(NC(=O)N2CCCC2C(=O)Nc2ccc(C)c(Cl)c2)cc1` (centres undefined), the activation factor amounted to 1.12 and the activity change, negative = activation was -12.4% (inactive).
On to `CC(C)CC(=O)NC(NC(=S)Nc1sc2c(c1C#N)CCCC2)C(Cl)(Cl)Cl` (centres undefined), for which the activation factor is 0.587 and the activity change, negative = activation was 41.3% (inactive).
Take `CCNS(=O)(=O)c1ccc(NC(=O)Nc2cccc(C(F)(F)F)c2)cc1`: the activation factor was found to be 1.77 and the activity change, negative = activation is -76.7% (inactive).
Turning to `COc1ccc2[nH]c3c(c2c1)CCN1C(=O)C(CC(=O)NCCCN(C)C)C[C@H](C(=O)N(C(C)C)C(C)C)[C@@]31C` (some centres undefined), the activation factor was 1.14 and the activity change, negative = activation was -13.9% (inactive).
Consider `COc1cc2c(c(OC)c1OC)C(c1ccccc1C)CC(=O)O2` (centres undefined), for which the activation factor stood at 1.07 and the activity change, negative = activation was -6.55% (inactive).
Consider `COc1ccc(NC(=O)Nc2ccc3c(c2)C(=O)N([C@H](C)CO)C[C@H](C)[C@@H](CN(C)S(=O)(=O)c2ccc(F)cc2)O3)cc1`, for which the activation factor was 2.01 and the activity change, negative = activation was -101% (active).
On to `CCOCCCNC(=O)c1ccccc1SCC`, for which the activation factor came out at 1.04 and the activity change, negative = activation was -4% (inactive).
On the same counts, the results for `COc1ccccc1[C@H]1C(c2ccc(F)cc2)=NN(c2ccccc2)[C@@H]1CO` are 1.49 and -48.9% (inactive).
On the same counts, the results for `Cc1ccc(NC(=O)Cn2cnc(C(=O)Nc3ccc(C)c(C)c3)n2)cc1C` are 1.05 and -4.9% (inactive).
For the molecule `O=C(Nc1ccc2c(c1)N(Cc1ccccc1)C(=O)c1ccccc1S2)NC1CC1`, the activation factor amounted to 2.45 and the activity change, negative = activation was -145% (active).
`CCc1cccc(CC)c1NC(=O)CN1C2CCCC1CC(NC(=O)Nc1cccc(OC)c1)C2` (centres undefined): the activation factor was found to be 2.36 and the activity change, negative = activation was -136% (active).
In the case of `Cc1cc(NC(=O)Nc2ccc(Cl)cc2)n(-c2ccccc2)n1`, the activation factor amounted to 2.07 and the activity change, negative = activation was -107% (active).
For `CCc1ccc(NC(=O)c2sccc2-n2cccc2)cc1`, the activation factor came to 1.04 and the activity change, negative = activation was -4.35% (inactive).
As for `COc1ccc(-c2noc(CCC(=O)N3CCN(c4ccc(F)cc4)CC3)n2)cc1`, the activation factor came to 1.1 and the activity change, negative = activation was -10.3% (inactive).
`Cc1ccc(C(=O)NC(Cc2cccc(C(F)(F)F)c2)C(=O)O)cc1` (centres undefined): the activation factor is 1.14 and the activity change, negative = activation is -13.9% (inactive).
The matching figures for `COc1ccc(Cc2nn[nH]n2)cc1`: 1.18 and -17.9% (inactive).
The matching figures for `C=CCn1c(=O)c2ccccc2n2c(Sc3nnnn3-c3ccccc3)nnc12`: 1 and -0.35% (inactive).
As for `CCOc1ccccc1NC(=O)N1CCC(NC(=O)c2cccc(C)c2)CC1`, the activation factor came out at 0.98 and the activity change, negative = activation was 2% (inactive).
For the molecule `CC(C)(C)N(NC(=O)Nc1ccc(Cl)c(Cl)c1)C(=O)c1ccccc1`, the activation factor stood at 3.95 and the activity change, negative = activation was -295% (active).
In the case of `CC(=O)Nc1cccc(NC(=O)Nc2ccc(C(C)=O)cc2)c1`, the activation factor was 1.13 and the activity change, negative = activation is -13.4% (inactive).
With `O=C(COC(=O)c1cccnc1SCC(=O)NCc1ccccc1)NCc1ccccc1`, the activation factor turned out to be 0.985 and the activity change, negative = activation is 1.5% (inactive).
On the same counts, the results for `Cc1cc(C)cc(NC(=O)C2CCN(S(=O)(=O)c3ccc4c(c3)NC(=O)C(C)S4)CC2)c1` (centres undefined) are 1.96 and -96% (active).
The matching figures for `C#CCOCCOCCOCCNc1nc(N2CCN(C(=O)CCCCCCCCCCNC(=O)Cn3cc(C[C@@H](C)O)nn3)CC2)nc(N2CCN(C(=O)CCCCCCCCCCNC(=O)[C@@H]([C@H](C)CC)n3cc(CCCCCN)nn3)CC2)n1`: 5.59 and -459% (active).
